The values below come from ChEMBL document CHEMBL1961873, “Compounds: GSK PKIS; Assays: Nanosyn kinase panel” (2012).

For test [1], the target named is Leukocyte tyrosine kinase receptor (Homo sapiens) (UniProt P29376). As to conditions: at 1 µM.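 Also: each value is the mean inhibition of LTK.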
The target of test [2] is Tyrosine-protein kinase Lyn (Homo sapiens) (UniProt P07948). As to conditions: at 0.1 µM.
For test [3] the target is unchanged. Conditions: at 1 µM.
Test [4] has the same target. As to conditions: at 0.1 µM. This is another data set of the same source.
Test [5] has the same target. Conditions: at 1 µM. This is another data set of the same source.
Test [6] deals with T1, Tyrosine-protein kinase Mer (Homo sapiens) (UniProt Q12866).
T1 sequence (whole entry): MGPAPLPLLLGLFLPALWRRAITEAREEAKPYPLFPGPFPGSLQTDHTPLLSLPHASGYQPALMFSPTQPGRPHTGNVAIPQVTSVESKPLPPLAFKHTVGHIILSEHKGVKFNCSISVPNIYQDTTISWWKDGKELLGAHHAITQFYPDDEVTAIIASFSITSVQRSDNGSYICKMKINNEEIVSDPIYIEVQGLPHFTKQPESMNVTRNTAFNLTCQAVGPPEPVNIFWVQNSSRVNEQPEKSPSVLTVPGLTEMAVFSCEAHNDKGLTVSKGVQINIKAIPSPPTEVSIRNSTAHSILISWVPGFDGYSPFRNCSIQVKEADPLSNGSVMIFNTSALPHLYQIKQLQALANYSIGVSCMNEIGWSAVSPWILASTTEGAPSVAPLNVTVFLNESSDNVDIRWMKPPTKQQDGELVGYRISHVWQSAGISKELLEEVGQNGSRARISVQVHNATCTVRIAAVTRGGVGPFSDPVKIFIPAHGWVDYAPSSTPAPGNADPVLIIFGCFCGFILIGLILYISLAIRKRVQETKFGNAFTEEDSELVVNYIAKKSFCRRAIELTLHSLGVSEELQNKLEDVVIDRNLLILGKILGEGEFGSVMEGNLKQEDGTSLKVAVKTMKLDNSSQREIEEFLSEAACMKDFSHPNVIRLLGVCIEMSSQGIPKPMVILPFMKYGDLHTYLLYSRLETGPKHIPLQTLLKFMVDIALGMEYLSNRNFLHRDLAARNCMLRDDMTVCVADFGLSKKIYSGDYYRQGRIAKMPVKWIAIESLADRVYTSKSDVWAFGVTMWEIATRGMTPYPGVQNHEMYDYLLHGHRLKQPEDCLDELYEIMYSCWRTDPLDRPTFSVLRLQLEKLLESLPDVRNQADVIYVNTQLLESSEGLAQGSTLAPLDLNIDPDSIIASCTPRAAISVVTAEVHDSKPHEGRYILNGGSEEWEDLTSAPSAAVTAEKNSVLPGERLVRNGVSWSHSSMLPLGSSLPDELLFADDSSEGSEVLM
Conditions: at 0.1 µM.

The target in test [7] is T1, Tyrosine-protein kinase Mer (Homo sapiens). Conditions: at 1 µM.
For test [8], the target named is Hepatocyte growth factor receptor (Homo sapiens) (UniProt P08581). As to conditions: at 0.1 µM.
Sequence of Hepatocyte growth factor receptor (Homo sapiens) (P08581 whole entry): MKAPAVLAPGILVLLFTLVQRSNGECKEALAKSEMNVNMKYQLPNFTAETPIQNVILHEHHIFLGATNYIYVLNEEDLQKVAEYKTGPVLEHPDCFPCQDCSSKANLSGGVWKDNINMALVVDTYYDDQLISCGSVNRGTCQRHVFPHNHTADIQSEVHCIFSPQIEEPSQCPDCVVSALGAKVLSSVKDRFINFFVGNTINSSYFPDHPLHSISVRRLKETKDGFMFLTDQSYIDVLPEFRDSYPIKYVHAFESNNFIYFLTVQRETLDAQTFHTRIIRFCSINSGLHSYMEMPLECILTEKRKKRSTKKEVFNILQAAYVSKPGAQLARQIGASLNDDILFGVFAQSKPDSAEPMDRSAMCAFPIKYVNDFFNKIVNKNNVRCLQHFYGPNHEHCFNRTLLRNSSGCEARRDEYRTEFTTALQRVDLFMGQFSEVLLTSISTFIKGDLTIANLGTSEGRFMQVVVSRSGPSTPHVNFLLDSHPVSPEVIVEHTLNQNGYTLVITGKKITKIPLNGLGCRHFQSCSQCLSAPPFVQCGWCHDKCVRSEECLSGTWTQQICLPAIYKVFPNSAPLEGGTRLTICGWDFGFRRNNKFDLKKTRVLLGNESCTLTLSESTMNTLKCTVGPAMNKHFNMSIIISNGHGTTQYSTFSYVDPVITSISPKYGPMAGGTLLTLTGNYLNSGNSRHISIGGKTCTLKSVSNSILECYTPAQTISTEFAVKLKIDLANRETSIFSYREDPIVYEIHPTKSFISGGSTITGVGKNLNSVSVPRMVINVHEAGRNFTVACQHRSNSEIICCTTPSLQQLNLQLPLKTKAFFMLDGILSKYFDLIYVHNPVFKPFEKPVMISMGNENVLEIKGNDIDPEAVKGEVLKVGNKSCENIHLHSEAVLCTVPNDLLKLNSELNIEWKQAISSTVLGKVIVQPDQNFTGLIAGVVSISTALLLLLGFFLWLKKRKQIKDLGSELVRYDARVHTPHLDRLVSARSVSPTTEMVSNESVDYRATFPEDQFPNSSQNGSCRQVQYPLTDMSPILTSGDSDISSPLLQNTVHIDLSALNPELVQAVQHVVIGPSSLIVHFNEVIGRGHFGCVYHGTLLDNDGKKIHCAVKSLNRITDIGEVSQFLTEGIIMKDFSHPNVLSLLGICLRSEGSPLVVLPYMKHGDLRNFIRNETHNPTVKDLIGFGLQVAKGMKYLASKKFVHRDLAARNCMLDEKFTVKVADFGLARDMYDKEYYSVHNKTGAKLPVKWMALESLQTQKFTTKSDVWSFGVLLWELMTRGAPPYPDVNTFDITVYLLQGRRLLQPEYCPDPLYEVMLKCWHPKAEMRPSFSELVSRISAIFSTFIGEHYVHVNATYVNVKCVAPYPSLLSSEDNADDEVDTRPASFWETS
For test [9] the target is unchanged. As to conditions: at 1 µM.
For test [10], the target named is T2, Muscle, skeletal receptor tyrosine-protein kinase (Homo sapiens) (UniProt O15146).
T2 sequence (whole entry): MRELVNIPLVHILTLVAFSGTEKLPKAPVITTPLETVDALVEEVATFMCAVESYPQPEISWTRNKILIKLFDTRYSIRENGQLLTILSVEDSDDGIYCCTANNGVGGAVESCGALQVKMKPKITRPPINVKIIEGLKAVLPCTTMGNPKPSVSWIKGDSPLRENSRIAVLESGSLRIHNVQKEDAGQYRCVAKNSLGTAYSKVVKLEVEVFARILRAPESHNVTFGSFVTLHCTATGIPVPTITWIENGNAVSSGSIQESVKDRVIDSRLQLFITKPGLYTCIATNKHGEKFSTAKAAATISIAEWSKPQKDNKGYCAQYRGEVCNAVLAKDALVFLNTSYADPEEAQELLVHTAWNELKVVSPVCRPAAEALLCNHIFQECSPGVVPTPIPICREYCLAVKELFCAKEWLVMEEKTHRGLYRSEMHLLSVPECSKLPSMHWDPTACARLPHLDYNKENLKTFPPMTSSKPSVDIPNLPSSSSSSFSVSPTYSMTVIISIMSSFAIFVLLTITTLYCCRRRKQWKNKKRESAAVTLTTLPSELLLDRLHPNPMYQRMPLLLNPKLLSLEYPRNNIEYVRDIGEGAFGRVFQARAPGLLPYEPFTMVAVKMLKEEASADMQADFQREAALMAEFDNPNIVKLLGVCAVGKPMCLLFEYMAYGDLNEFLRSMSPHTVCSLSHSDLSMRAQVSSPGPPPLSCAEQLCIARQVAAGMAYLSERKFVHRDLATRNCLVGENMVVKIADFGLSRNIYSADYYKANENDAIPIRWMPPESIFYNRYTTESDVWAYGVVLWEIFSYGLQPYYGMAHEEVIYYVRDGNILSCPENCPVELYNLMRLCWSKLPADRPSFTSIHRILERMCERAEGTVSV
Conditions: at 0.1 µM.

In test [11] the target is T2, Muscle, skeletal receptor tyrosine-protein kinase (Homo sapiens). Conditions: at 1 µM.
In test [12] the target is Platelet-derived growth factor receptor alpha (Homo sapiens) (UniProt P16234). As to conditions: at 0.1 µM.
Sequence of Platelet-derived growth factor receptor alpha (Homo sapiens) (P16234 whole entry): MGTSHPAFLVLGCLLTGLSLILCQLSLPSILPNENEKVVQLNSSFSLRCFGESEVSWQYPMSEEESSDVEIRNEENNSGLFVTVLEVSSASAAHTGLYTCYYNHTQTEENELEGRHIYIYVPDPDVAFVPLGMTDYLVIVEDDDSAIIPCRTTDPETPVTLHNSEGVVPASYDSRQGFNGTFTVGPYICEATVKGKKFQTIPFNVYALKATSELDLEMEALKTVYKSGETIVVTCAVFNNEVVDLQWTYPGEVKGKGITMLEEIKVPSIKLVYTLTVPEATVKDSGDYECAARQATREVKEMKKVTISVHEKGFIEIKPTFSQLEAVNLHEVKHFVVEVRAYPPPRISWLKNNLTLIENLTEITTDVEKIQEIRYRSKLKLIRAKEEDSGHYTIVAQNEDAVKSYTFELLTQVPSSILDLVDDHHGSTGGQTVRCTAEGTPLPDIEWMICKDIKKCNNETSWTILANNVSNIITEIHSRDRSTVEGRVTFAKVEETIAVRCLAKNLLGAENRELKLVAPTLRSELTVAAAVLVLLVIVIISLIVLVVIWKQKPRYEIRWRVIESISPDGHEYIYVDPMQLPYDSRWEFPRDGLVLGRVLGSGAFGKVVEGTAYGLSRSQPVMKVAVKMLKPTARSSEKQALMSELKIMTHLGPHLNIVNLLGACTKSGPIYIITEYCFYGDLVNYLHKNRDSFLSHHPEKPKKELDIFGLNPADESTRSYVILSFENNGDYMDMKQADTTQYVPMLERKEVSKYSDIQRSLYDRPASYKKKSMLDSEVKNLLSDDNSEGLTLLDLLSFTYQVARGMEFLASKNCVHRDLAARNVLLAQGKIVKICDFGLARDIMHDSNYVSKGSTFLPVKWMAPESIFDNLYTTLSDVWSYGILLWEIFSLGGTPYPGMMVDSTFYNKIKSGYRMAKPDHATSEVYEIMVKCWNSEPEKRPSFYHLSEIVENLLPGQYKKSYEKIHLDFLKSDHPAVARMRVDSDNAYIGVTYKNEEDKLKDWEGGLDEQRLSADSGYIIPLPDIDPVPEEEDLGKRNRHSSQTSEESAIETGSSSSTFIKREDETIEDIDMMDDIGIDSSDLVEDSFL
The target is the same in test [13]. As to conditions: at 1 µM.
Test [14] deals with Platelet-derived growth factor receptor alpha (Homo sapiens), P16234 [D842V]. As to conditions: at 0.1 µM.
Sequence of Platelet-derived growth factor receptor alpha (Homo sapiens), P16234 [D842V] (P16234 whole entry D842V): as the sequence (P16234 whole entry) above, with D842V counted along it
The test system is the same in test [15]. As to conditions: at 1 µM.
Test [16] has as its system Platelet-derived growth factor receptor alpha (Homo sapiens), P16234 [T674I]. As to conditions: at 0.1 µM.
Test [17] shares this test system. Conditions: at 1 µM.
The test system of test [18] is Platelet-derived growth factor receptor alpha (Homo sapiens), P16234 [V561D]. Conditions: at 0.1 µM.
Sequence of Platelet-derived growth factor receptor alpha (Homo sapiens), P16234 [V561D] (P16234 whole entry V561D): as the sequence (P16234 whole entry) above, with V561D counted along it
Test [19] shares this test system. Conditions: at 1 µM.
Test [20] has as its target Platelet-derived growth factor receptor beta (Homo sapiens) (UniProt P09619). Conditions: at 0.1 µM.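 Also: reported value is the mean percent inhibition of the kinase.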

On to `NS(=O)(=O)c1ccc(N/N=C2\C(=O)Nc3ccc(Cl)cc32)cc1`, for which the inhibition in test [1] was determined as 4.81%; in [2], 4.69%; in [3], 8.22%; in [4], 1.56%; in test [5] it was 6.78%; in [6], 1.61%. In addition, the inhibition in test [7] was 1.21%; in test [8], 7.96%; in test [9], 7.49%; in test [10] it was 4.35%; in [11], 12.6%; in [12] it was 13.1%. Further, the inhibition turned out to be 40.6% in test [13]; 4.17% in [14]; 13.1% in [15]; 11.4% in test [16]; 62.9% in [17]; 17.2% in test [18]. Besides, the inhibition in [19] amounted to 47%; in test [20], 11.1%.
In the case of `CN(C)c1cc2c(Nc3ccc4c(cnn4Cc4ccccc4)c3)ncnc2cn1`, the inhibition in test [1] worked out at 3.01%; in [2], 2.67%; in [3], 13.5%; in test [4], 2.82%; in test [5], 10.6%; in test [6] it was 6.16%. Besides, the inhibition in test [7] turned out to be 40.9%; in test [8] it was 5.12%; in [9], 0.45%; in test [10] it was 1.76%; in test [11] it was 1.56%; in test [12], 0%. Moreover, the inhibition in test [13] was 8.21%; in test [14], 0.65%; in test [15], 4.51%; in test [16], 3.93%; in [17] it was 8.69%; in test [18], 0.81%. Moreover, the inhibition was 6.19% in test [19] and -1% in test [20].
With `COc1cccc(-n2nc(C)c3c(N/N=C(\C)c4ccncc4)ncnc32)c1`, the inhibition in [1] was 1.76%; in test [2] it was 1.67%; in [3], 2.24%; in test [4], 2.02%; in [5] it was 1.38%; in [6] it was 1.59%. Besides, the inhibition in test [7] is -0.09%; in test [8], -1.53%; in test [9] it was -2.4%; in test [10], 0.43%; in test [11], 0.36%; in [12], 1.29%. The inhibition in [13] is 7.93%; in test [14], -0.18%; in test [15], 1.8%; in test [16], 1.42%; in [17] it was 4.43%; in test [18] it was 0.1%. Moreover, the results for the inhibition in test [19] and in test [20] were 0.01% and 3.11%, respectively.
`CN1CCN(C(=O)c2ccc(NC(=O)Nc3ccc(N(C)c4ccnc(Nc5ccc(CS(C)(=O)=O)cc5)n4)cc3)cc2)CC1`: the inhibition amounted to 10.7% in test [1]; 2.45% in test [2]; 19.7% in [3]; 1.67% in test [4]; 18.1% in test [5]; 12.8% in test [6]. In addition, the inhibition came out at 52.3% in test [7]; 45.6% in test [8]; 77.4% in [9]; 5.5% in test [10]; 38.9% in test [11]; 59.9% in [12]. Also, the inhibition is 77.5% in test [13]; 7.23% in test [14]; 46.1% in test [15]; 67.2% in test [16]; 85.5% in [17]; 75.2% in test [18]. Moreover, the inhibition in test [19] came out at 94.1%; in [20], 60.3%.
Regarding `c1ccc(Nc2ncc(-c3ccccc3)o2)cc1`, the inhibition turned out to be 6.52% in [1]; 5.9% in test [2]; 9.62% in test [3]; 4.91% in test [4]; 7.76% in test [5]; 2.15% in test [6]. The inhibition in test [7] was determined as 2.41%; in [8], 3.87%; in test [9], 6.02%; in test [10], 3.65%; in test [11] it was 4.33%; in test [12], 9.48%. In addition, the inhibition in [13] turned out to be 30.3%; in test [14] it was 3.2%; in test [15] it was 7.2%; in test [16] it was 6.18%; in test [17], 36.6%; in [18], 20%. The inhibition in test [19] amounted to 45.7%; in test [20], 10.8%.
As for `CN(C)C(=O)O[C@H]1CN[C@H](C#Cc2cc3ncnc(Nc4ccc(OCc5cccc(F)c5)c(Cl)c4)c3s2)C1`, the inhibition worked out at 3.95% in [1]; 3.87% in test [2]; 4.57% in [3]; 1.48% in [4]; 3.94% in test [5]; 0.43% in [6]. The inhibition is 3.05% in [7]; 1.84% in test [8]; 6.26% in test [9]; 2.98% in test [10]; 3.36% in test [11]; 6.77% in test [12]. Further, the inhibition was 11.1% in test [13]; 3.09% in test [14]; 1.15% in test [15]; 5.6% in [16]; 4.48% in [17]; 4.17% in test [18]. The inhibition in [19] stood at 7.24%; in test [20], 2.18%.
